Laboratory results published in PubChem BioAssay (Tox21).
Records with an inconclusive call do not appear. The source made the active and inactive calls. Unless noted, calls follow the shape of the dose curve; as a rule, active = well fitted curve in the direction sought with a large enough effect in the repeat runs; inconclusive = weak or mixed curves; inactive = no such curve, though single readings can be large; an effect the other way counts as inactive or inconclusive.

Experiments:
[1] = qHTS assay to identify small molecule antagonists of the retinoid acid receptor (RAR) signaling pathway - cell viability counter screen (AID 1159551); also: nearly all actives have a fitted effect of over 35% in size
In short: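 C3RL4 RARE-luciferase cells, 1,000/well, incubated overnight, then dosed with compound plus 1 uM retinol (final). After 6 hr at 37 C, viability read by CellTiter-Glo ATP luminescence following 30 min at room temperature.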

[2] = qHTS assay to identify small molecule antagonists of the retinoic acid receptor (RAR) signaling pathway (AID 1159552; also: nearly all actives have a fitted effect of over 50% in size; also: potency is read from the fitted curve at half-maximal effect)
In short: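 Antagonism of retinol-induced RARE reporter activity was measured in C3RL4 cells. Exposure to compounds and 1 uM final retinol lasted 6 hr at 37 C, with luminescence as endpoint.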

[3] = qHTS assay to identify small molecule agonists of the retinoic acid receptor (RAR) signaling pathway (AID 1159553); also: potency is read from the fitted curve at half-maximal effect
In short: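 C3RL4 RARE-luciferase cells were seeded at 1,000/well and grown overnight at 37 C, then exposed to compounds for 6 hr at 37 C, 5% CO2. Luciferase reagent was added and luminescence was read after 30 min at room temperature.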

[4] = qHTS assay to identify small molecule antagonists of the estrogen related receptor (ERR) signaling pathway - cell viability counter screen (AID 1224818); also: series mostly up to about 46 µM
In short: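 ERR cells, 2,000 per well, compound added after 6 h and incubated 17.5 h at 37 C. Viability read by CellTiter-Fluor fluorescence after a further 30 min at 37 C.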

[5] = qHTS assay to identify small molecule antagonists of the estrogen related receptor (ERR) signaling pathway (AID 1224819;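 also: luminescence from an ERR-driven luciferase reporter measured with One-Glo reagent; series mostly up to about 46 µM; nearly all actives have a fitted effect of over 50% in size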)
In short: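 ERR reporter cell line (NTP) plated at 2,000 cells/well, settled 6 h at 37C/5% CO2, then exposed to LOPAC compounds for 18 h at 37C. One-Glo luciferase luminescence read after 30 min at room temperature.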

[6] = qHTS assay to identify small molecule agonists of the estrogen related receptor (ERR) signaling pathway (AID 1224820)
In short: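 Quantitative HTS of the LOPAC library used NTP ERR reporter cells treated 18 h at 37 C. Signal is luminescence after One-Glo addition and a 30 min room-temperature incubation.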

[7] = test system: estrogen-related receptor alpha (ERRalpha) with PGC-1alpha coactivator, human; assay: qHTS assay to identify small molecule antagonists of the estrogen related receptor signaling pathway with the pleiotropic PPARgamma coactivator (PGC) (AID 1224821; calls by dose curve;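 also: series mostly up to about 46 µM; lower luminescence signal means antagonism of PGC/ERR signalling; nearly all actives have a fitted effect of over 50% in size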)
In short: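 Quantitative HTS for antagonism: PGC/ERR cells received compounds after 6 h attachment and were incubated 18 h at 37 C, with luminescence (One-Glo) as the endpoint.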

[8] = qHTS assay to identify small molecule antagonists of the estrogen related receptor signaling pathway with the pleiotropic PPARgamma coactivator (PGC) cell viability counter screen (AID 1224822; also: series mostly up to about 46 µM)
In short: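 PGC/ERR cells rested 6 h, then compound-treated 17.5 h at 37 C. CellTiter-Fluor added for 30 min at 37 C, viability measured by fluorescence intensity.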

[9] = qHTS assay to identify small molecule agonists of the estrogen related receptor signaling pathway with the pleiotropic PPARgamma coactivator (PGC) (AID 1224823)
In short: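 Cell-based luciferase assay in the NTP-supplied PGC/ERR line, 2,000 cells/well; 18 h compound exposure at 37 C, luminescence after One-Glo.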

[10] = biological target: Luciferin 4-monooxygenase (Photinus pyralis) (UniProt P08659); assay: qHTS assay to identify small molecule inhibitors of firefly luciferase (AID 1224835); also: nearly all actives have a fitted effect of over 25% in size; also: potency is read from the fitted curve at half-maximal effect
Luciferin 4-monooxygenase (Photinus pyralis), sequence (P08659 whole entry, looked up): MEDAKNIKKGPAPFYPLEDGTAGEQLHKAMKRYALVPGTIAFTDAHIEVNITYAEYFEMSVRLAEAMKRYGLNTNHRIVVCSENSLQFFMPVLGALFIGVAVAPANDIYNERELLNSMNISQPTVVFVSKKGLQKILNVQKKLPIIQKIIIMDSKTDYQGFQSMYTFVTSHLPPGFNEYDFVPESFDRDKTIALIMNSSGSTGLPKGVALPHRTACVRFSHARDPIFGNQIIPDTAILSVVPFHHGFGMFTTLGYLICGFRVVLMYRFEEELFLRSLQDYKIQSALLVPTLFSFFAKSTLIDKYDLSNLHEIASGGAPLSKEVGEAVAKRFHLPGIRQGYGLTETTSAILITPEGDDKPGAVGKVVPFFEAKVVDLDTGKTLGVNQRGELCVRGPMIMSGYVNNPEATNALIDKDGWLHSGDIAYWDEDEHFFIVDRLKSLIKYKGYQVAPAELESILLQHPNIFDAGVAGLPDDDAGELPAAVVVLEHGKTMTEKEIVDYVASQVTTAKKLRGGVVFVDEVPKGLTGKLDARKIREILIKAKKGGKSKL
In short: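 Quantitative HTS format; KM concentrations of both substrates. Purified P. pyralis FLuc activity quantified from luminescence images.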

[11] = biological target: Nuclear receptor subfamily 1 group I member 3 (Homo sapiens) (UniProt Q14994); assay: qHTS assay to identify small molecule antagonists of the constitutive androstane receptor (CAR) signaling pathway (AID 1224838); also: nearly all actives have a fitted effect of over 40% in size; also: potency is read from the fitted curve at half-maximal effect
Nuclear receptor subfamily 1 group I member 3 (Homo sapiens), sequence (Q14994 whole entry, looked up): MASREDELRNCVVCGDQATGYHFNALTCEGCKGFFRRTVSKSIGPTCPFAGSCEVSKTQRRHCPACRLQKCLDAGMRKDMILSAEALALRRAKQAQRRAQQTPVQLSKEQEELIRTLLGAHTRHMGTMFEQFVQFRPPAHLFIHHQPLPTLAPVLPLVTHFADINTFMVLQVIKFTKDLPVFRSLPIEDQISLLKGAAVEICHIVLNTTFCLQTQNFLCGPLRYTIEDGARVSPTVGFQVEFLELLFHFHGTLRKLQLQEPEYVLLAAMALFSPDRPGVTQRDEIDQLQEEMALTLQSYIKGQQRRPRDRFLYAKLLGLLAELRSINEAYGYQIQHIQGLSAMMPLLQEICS
In short: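 HepG2 cells stably carrying hCAR and a CYP2B6-2.2kb luciferase reporter, seeded 4 hrs before compound (15 concentrations). Stimulated with 50 nM CITCO for 24 hr at 37 C. ONE-Glo luminescence read after 30 min at room temperature.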

[12] = qHTS assay to identify small molecule antagonists of the estrogen related receptor signaling pathway with the pleiotropic PPARgamma coactivator (PGC) from Tox21 10K library - cell viability counter screen (AID 1224840; active = well fitted cell-killing curve with a large enough effect in the repeat runs, not every such curve was filed as active; also: nearly all actives have a fitted effect of over 40% in size; also: potency is read from the fitted curve at half-maximal effect)
In short: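 PGC/ERR cells (2,000/well) plated 6 h, then compound-treated for 17.5 h at 37 C. Viability measured by CellTiter-Fluor fluorescence after 30 min at 37 C, multiplexed with the pathway assay.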

[13] = qHTS assay to identify small molecule antagonists of the estrogen related receptor signaling pathway with the pleiotropic PPARgamma coactivator (PGC) from Tox21 10K library (AID 1224841; call rule not given here; also: actives are mostly falling curves and most rising ones were filed inactive; nearly all actives have a fitted effect of over 50% in size; also: potency is read from the fitted curve at half-maximal effect)
In short: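 PGC/ERR cell line, 2,000 cells/well, pre-incubated 6 hours at 37 C, then exposed to compounds for 18 hours at 37 C; luciferase read with One-Glo luminescence after 30 min at room temperature.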

[14] = biological target: Thyrotropin receptor (Homo sapiens) (UniProt P16473); assay: qHTS assay to identify small molecule agonists of the thyroid stimulating hormone receptor (TSHR) signaling pathway (AID 1224843; calls by dose curve; also: nearly all actives have a fitted effect of over 45% in size; also: potency is read from the fitted curve at half-maximal effect)
Thyrotropin receptor (Homo sapiens), sequence (P16473 whole entry, looked up): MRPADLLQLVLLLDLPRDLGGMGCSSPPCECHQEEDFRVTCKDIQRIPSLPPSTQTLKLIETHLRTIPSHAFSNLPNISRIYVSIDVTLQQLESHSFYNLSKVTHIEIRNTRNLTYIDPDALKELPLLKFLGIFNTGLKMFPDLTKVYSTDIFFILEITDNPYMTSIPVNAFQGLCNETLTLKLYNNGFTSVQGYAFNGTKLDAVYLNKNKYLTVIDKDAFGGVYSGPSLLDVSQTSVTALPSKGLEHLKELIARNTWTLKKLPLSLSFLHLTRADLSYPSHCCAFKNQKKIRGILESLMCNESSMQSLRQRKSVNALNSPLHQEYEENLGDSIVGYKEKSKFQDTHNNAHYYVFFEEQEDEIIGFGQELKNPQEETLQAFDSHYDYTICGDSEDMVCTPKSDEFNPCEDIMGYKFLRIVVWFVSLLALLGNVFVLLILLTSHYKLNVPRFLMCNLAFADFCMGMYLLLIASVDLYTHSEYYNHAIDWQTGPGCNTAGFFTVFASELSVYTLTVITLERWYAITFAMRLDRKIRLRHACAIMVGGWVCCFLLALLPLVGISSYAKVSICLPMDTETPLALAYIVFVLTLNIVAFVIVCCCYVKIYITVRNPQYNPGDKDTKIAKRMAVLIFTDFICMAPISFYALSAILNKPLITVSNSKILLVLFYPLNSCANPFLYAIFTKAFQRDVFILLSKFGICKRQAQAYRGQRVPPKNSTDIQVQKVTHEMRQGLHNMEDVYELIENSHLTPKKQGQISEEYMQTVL
In short: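 TSHR-expressing HEK293 cells (800 per well) were exposed to compounds for 30 min at room temperature. cAMP was then detected by HTRF competition with cAMP-d2 and anti-cAMP cryptate, read after 1 h at room temperature. Fifteen concentrations, triplicate.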

[15] = qHTS assay to identify small molecule agonists of the RXR signaling pathway - cell viability counter screen (AID 1159529); also: nearly all actives have a fitted effect of over 50% in size; also: potency is read from the fitted curve at half-maximal effect
In short: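 Counter screen: CellTiter-Glo luminescence. Cells: RXR-alpha-UAS-bla HEK 293T. Medium: 2% charcoal-stripped FBS. Treatment: 16 h, 37 C. Reagent incubation: 30 min, RT.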

[16] = qHTS assay to identify small molecule antagonists of the estrogen related receptor (ERR) signaling pathway from Tox21 library - cell viability counter screen (AID 1224834); also: nearly all actives have a fitted effect of over 30% in size; also: potency is read from the fitted curve at half-maximal effect
In short: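 ERR reporter cells, 2,000 per well, rested 6 h, then exposed to compound in DMSO for 17.5 hours at 37 C. Viability read as fluorescence after 30 min with CellTiter-Fluor.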

[17] = qHTS assay to identify small molecule agonists of the constitutive androstane receptor (CAR) signaling pathway - cell viability counter screen (AID 1224836); also: nearly all actives have a fitted effect of over 45% in size; also: potency is read from the fitted curve at half-maximal effect
In short: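 Double-stable HepG2 hepatoma cells (hCAR plus CYP2B6-2.2kb) are treated for 23 h at 37 C with test compounds in 15-point concentration series. PK11195 at 0.75 uM final is co-added. Cell viability is quantified by CellTiter-Fluor.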

[18] = qHTS assay to identify small molecule antagonists of the constitutive androstane receptor (CAR) signaling pathway - cell viability counter screen (AID 1224837); also: nearly all actives have a fitted effect of over 45% in size; also: potency is read from the fitted curve at half-maximal effect
In short: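 HepG2 cells stably carrying hCAR and CYP2B6-2.2kb reporter, stimulated with 50 nM CITCO and compounds at 15 concentrations for 23 h at 37 C. Viability measured by CellTiter-Fluor fluorescence.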

[19] = qHTS assay to identify small molecule agonists of the estrogen related receptor signaling pathway with the pleiotropic PPARgamma coactivator (PGC) from Tox21 10K library (AID 1224842); also: nearly all actives have a fitted effect of over 15% in size; also: potency is read from the fitted curve at half-maximal effect
In short: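 PGC/ERR reporter cells (NTP line) were seeded 2,000 per well, rested 6 h at 37 C/5% CO2, then pin-dosed with compounds in DMSO for 18 h at 37 C; luciferase read by One-Glo luminescence after 30 min at room temperature.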

[20] = biological target: Nuclear receptor subfamily 1 group I member 3 (Homo sapiens) (UniProt Q14994); assay: qHTS assay to identify small molecule agonists of the constitutive androstane receptor (CAR) signaling pathway (AID 1224839); also: nearly all actives have a fitted effect of over 15% in size; also: potency is read from the fitted curve at half-maximal effect
In short: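 Readout: firefly luciferase luminescence via ONE-Glo. System: HepG2 double-stable for hCAR and CYP2B6-2.2kb. Conditions: 15-point compound titration, PK11195 at 0.75 uM final, 24 h incubation.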

Measured: Potency

O=[N+]([O-])c1c2ccccc2cc2ccccc12
active: [3] 19.1 µM | [10] 31.3 µM
not listed: [15] | [16] | [17] | [18] | [19] | [20]
inactive: all other assays above

CCC(C)c1cc(C(C)(C)C)cc(-n2nc3ccccc3n2)c1O (stereo unspecified)
inactive: [15] | [16] | [17] | [18] | [12] | [13] | [19]

Cc1c(Cl)c(=O)oc2cc(OP(=O)(OCCCl)OCCCl)ccc12
inactive: [1] | [2] | [3] | [10] | [18] | [11] | [20] | [12] | [14]

CC1CCC(C(C)C)C(OC(=O)c2ccccc2N)C1 (stereo unspecified)
active: [15] 17.1 µM
inactive: [10] | [17] | [18] | [11] | [19] | [14]

Cc1cc(C(F)(C(F)(F)F)C(F)(F)F)ccc1NC(=O)c1cccc(I)c1C(=O)NC(C)(C)CS(C)(=O)=O
inactive: [1] | [2] | [3] | [16] | [17] | [18] | [12] | [19] | [14]

COC(=O)N(C(=O)N1COC2(C(=O)OC)Cc3cc(Cl)ccc3C2=N1)c1ccc(OC(F)(F)F)cc1 (stereo unspecified)
active: [13] 23.7 µM
inactive: [15] | [10] | [18] | [12] | [19] | [14]

O=C1NCN(c2ccccc2)C12CCN(CC1COc3ccccc3O1)CC2 (stereo unspecified)
not listed: [5] | [7] | [8] | [13] | [15] | [16] | [20]
inactive: all other assays above

CC(C)[C@H](C(=O)OC(C#N)c1cccc(Oc2ccccc2)c1)c1ccc(OC(F)F)cc1 (stereo partly specified)
inactive: [1] | [2] | [3] | [10] | [17] | [18] | [11] | [20] | [12] | [19] | [14]

Oc1ccc(I)cc1
inactive: [15] | [10] | [17] | [18] | [11] | [12] | [14]

CCCCCCCCCCCCBr
inactive: [1] | [2] | [3] | [17] | [18] | [11] | [20] | [12] | [14]

CN(C)S(=O)(=O)N(SC(F)(Cl)Cl)c1ccccc1
active: [15] 21.9 µM | [10] 35.6 µM | [17] 30.6 µM | [18] 27.3 µM | [11] 21.7 µM | [12] 24.3 µM
inactive: [20]

O=C1c2ccccc2C(=O)C1C(=O)C(c1ccccc1)c1ccc(Cl)cc1 (stereo unspecified)
active: [13] 6.11 µM
inactive: [1] | [2] | [3] | [10] | [18] | [11] | [19] | [14]

Clc1ccc(-c2ccc(Cl)c(Cl)c2Cl)c(Cl)c1Cl
not listed: [4] | [5] | [6] | [7] | [8] | [9] | [15] | [20]
inactive: all other assays above

NC(=O)c1ccc(N)nc1
active: [15] 13.8 µM
inactive: [17] | [18] | [11] | [12]

Oc1ccccc1Br
inactive: [1] | [2] | [16] | [10] | [17] | [18] | [11] | [20] | [12]

c1ccc2cc3c(cc2c1)-c1cccc2cccc-3c12
inactive: [1] | [2] | [3] | [16] | [10] | [17] | [18] | [11] | [13] | [19]
active: [20] 0.955 µM

O=C(Nc1ccc2[nH]ccc2c1)c1cc2cc(F)ccc2n1Cc1cccc(F)c1
active: [2] 68.6 µM | [16] 61.1 µM | [18] 61.1 µM | [20] 27.3 µM | [19] 2.73 µM
inactive: [1] | [3] | [10] | [13]

O=C(O)c1cc[c]([Hg][Cl])cc1
inactive: [20]
active: [15] 43.6 µM | [10] 5.03 µM | [18] 54.5 µM | [12] 13.7 µM | [14] 15.4 µM

[Cl][Sb]([Cl])[Cl]
active: [16] 21.7 µM
inactive: [1] | [2] | [10] | [17] | [18] | [11] | [20] | [14]

SCc1ccco1
inactive: [15] | [10] | [17] | [18] | [11] | [14]

CC(=O)[O-].CC(=O)[O-].O.O.[Cd+2]
active: [15] 13.6 µM | [16] 26.9 µM | [17] 5.37 µM | [18] 6.76 µM | [12] 12 µM

N#Cc1ccc(O)cc1
inactive: [1] | [2] | [16] | [10] | [17] | [18] | [11] | [20] | [12] | [14]
